Reference: PubChem BioAssay AID1159580 (chemical genetic matrix, 2015)
Screen size: about 5,500 compounds; about 2,000 (36%) were called active. Inconclusive results (about 18%) are left out. No stated cut-off is given here; in the data, active means normalized growth mostly below about 0.91 (no sharp cut-off); inconclusive means no clear call, values can overlap the other calls; inactive means mostly above about 0.92. The list shows a part of the results.

Experiment: chemical genetic growth profiling, strain panel (AID 1159580);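 further: tested at 20 µM; growth read once vehicle control cultures reached saturation at 30 °C; 1 = growth at the plate median or of vehicle wells; lower values mean less growth of the strain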
Conditions: growth OD

Measured: normalized growth

O=C1c2ccccc2C(=O)c2ccccc21
inactive: S. cerevisiae deletion strains, locus YJR075W, strain HOC1, hits give low values 0.956 | S. cerevisiae deletion strains, locus YKL009W, strain mrt4, hits give low values 0.933 | S. cerevisiae deletion strains, locus YKL068W, hits give low values 0.986 | S. cerevisiae deletion strains, locus YKL085W, strain MDH1 (second series), hits give low values 0.97 | S. cerevisiae deletion strains, locus YKL085W, strain MDH1, hits give low values 0.97 | S. cerevisiae deletion strains, locus YKL160W, strain elf1, hits give low values 0.986 | S. cerevisiae deletion strains, locus YKL190W, strain CNB1, hits give low values 0.98 | S. cerevisiae deletion strains, locus YKR001C, strain vps1, hits give low values 0.972 | S. cerevisiae deletion strains, locus YKR026C, strain gcn3, hits give low values 1 | S. cerevisiae deletion strains, locus YKR091W, strain srl3, hits give low values 1 | S. cerevisiae deletion strains, locus YLL001W, strain dnm1, hits give low values 1.01 | S. cerevisiae deletion strains, locus YLL026W, hits give low values 0.993 | S. cerevisiae deletion strains, locus YLL041C, strain sdh2, hits give low values 0.993 | S. cerevisiae deletion strains, locus YLR027C, strain aat2, hits give low values 0.999 | S. cerevisiae deletion strains, locus YLR039C, strain RIC1, hits give low values 0.765 | S. cerevisiae deletion strains, locus YLR058C, strain SHM2, hits give low values 0.988 | S. cerevisiae deletion strains, locus YLR102C, strain apc9, hits give low values 0.989 | S. cerevisiae deletion strains, locus YLR113W, strain HOG1, hits give low values 1.1 | S. cerevisiae deletion strains, locus YLR221C, strain rsa3, hits give low values 0.969 | S. cerevisiae deletion strains, locus YLR258W, strain gsy2, hits give low values 0.993 | S. cerevisiae deletion strains, locus YLR262C, strain YPT6 (second series), hits give low values 0.96 | S. cerevisiae deletion strains, locus YLR262C, strain YPT6, hits give low values 0.71 | S. cerevisiae deletion strains, locus YLR268W, strain sec22, hits give low values 0.974 | S. cerevisiae deletion strains, locus YLR320W, strain mms22, hits give low values 0.903 | S. cerevisiae deletion strains, locus YLR330W, strain CHS5, hits give low values 0.993 | S. cerevisiae deletion strains, locus YLR342W, strain FKS1 (second series), hits give low values 0.938 | S. cerevisiae deletion strains, locus YLR342W, strain FKS1, hits give low values 1.01 | S. cerevisiae deletion strains, locus YLR357W, strain rsc2, hits give low values 0.976 | S. cerevisiae deletion strains, locus YLR370C, strain arc18, hits give low values 0.994 | S. cerevisiae deletion strains, locus YLR371W, strain rom2, hits give low values 0.975 | S. cerevisiae deletion strains, locus YLR384C, strain iki3, hits give low values 0.994 | S. cerevisiae deletion strains, locus YLR418C, strain cdc73, hits give low values 1.01 | S. cerevisiae deletion strains, locus YML016C, strain PPZ1, hits give low values 0.992 | S. cerevisiae deletion strains, locus YML032C, strain rad52, hits give low values 0.976 | S. cerevisiae deletion strains, locus YML120C, strain ndi1, hits give low values 1.01 | S. cerevisiae deletion strains, locus YML124C, strain tub3, hits give low values 0.989 | S. cerevisiae deletion strains, locus YMR058W, strain fet3, hits give low values 0.948 | S. cerevisiae deletion strains, locus YMR078C, strain ctf18, hits give low values 0.995 | S. cerevisiae deletion strains, locus YMR125W, strain sto1, hits give low values 1.08 | S. cerevisiae deletion strains, locus YMR129W, hits give low values 0.996 | S. cerevisiae deletion strains, locus YMR205C, strain PFK2, hits give low values 1.03 | S. cerevisiae deletion strains, locus YMR223W, strain ubp8, hits give low values 0.963 | S. cerevisiae deletion strains, locus YMR231W, strain pep5, hits give low values 0.998 | S. cerevisiae deletion strains, locus YMR263W, strain SAP30, hits give low values 0.97 | S. cerevisiae deletion strains, locus YMR307W, strain GAS1, hits give low values 0.804 | S. cerevisiae deletion strains, locus YNL067W, strain RPL9B, hits give low values 0.964 | S. cerevisiae deletion strains, locus YNL071W, strain lat1, hits give low values 0.955 | S. cerevisiae deletion strains, locus YNL128W, strain TEP1, hits give low values 0.946 | S. cerevisiae deletion strains, locus YNL153C, strain GIM3, hits give low values 1 | S. cerevisiae deletion strains, locus YNL183C, strain NPR1, hits give low values 0.961 | S. cerevisiae deletion strains, locus YNL209W, strain ssb2, hits give low values 0.978 | S. cerevisiae deletion strains, locus YNL233W, strain BNI4, hits give low values 0.995 | S. cerevisiae deletion strains, locus YNL250W, strain rad50, hits give low values 0.974 | S. cerevisiae deletion strains, locus YNL271C, strain bni1, hits give low values 0.978 | S. cerevisiae deletion strains, locus YNL298W, strain CLA4, hits give low values 0.975 | S. cerevisiae deletion strains, locus YNL307C, strain MCK1, hits give low values 0.971 | S. cerevisiae deletion strains, locus YNL322C, strain KRE1 (second series), hits give low values 1.03 | S. cerevisiae deletion strains, locus YNL322C, strain KRE1, hits give low values 0.987 | S. cerevisiae deletion strains, locus YNR049C, strain mso1, hits give low values 0.995 | S. cerevisiae deletion strains, locus YNR052C, strain pop2, hits give low values 0.99 | S. cerevisiae deletion strains, locus YOL006C, strain TOP1, hits give low values 0.97 | S. cerevisiae deletion strains, locus YOL012C, strain htz1 0.796 | S. cerevisiae deletion strains, locus YOL147C, strain pex11, hits give low values 1.01 | S. cerevisiae deletion strains, locus YOR001W, strain rrp6, hits give low values 0.991 | S. cerevisiae deletion strains, locus YOR061W, strain CKA2, hits give low values 0.988 | S. cerevisiae deletion strains, locus YOR069W, strain VPS5, hits give low values 1.01 | S. cerevisiae deletion strains, locus YOR070C, strain gyp1, hits give low values 0.996 | S. cerevisiae deletion strains, locus YOR080W, strain dia2, hits give low values 1.01 | S. cerevisiae deletion strains, locus YOR083W, strain WHI5, hits give low values 0.963 | S. cerevisiae deletion strains, locus YOR106W, strain vam3, hits give low values 0.945 | S. cerevisiae deletion strains, locus YOR136W, strain idh2, hits give low values 0.985 | S. cerevisiae deletion strains, locus YOR144C, strain elg1, hits give low values 0.992 | S. cerevisiae deletion strains, locus YOR184W, strain ser1, hits give low values 0.942 | S. cerevisiae deletion strains, locus YOR231W, strain MKK1, hits give low values 1.02 | S. cerevisiae deletion strains, locus YOR265W, strain rbl2, hits give low values 0.993 | S. cerevisiae deletion strains, locus YOR270C, strain vph1, hits give low values 0.804 | S. cerevisiae deletion strains, locus YOR290C, strain snf2, hits give low values 0.973 | S. cerevisiae deletion strains, locus YOR316C, strain cot1, hits give low values 0.996 | S. cerevisiae deletion strains, locus YPL051W, strain arl3, hits give low values 0.926 | S. cerevisiae deletion strains, locus YPL055C, strain LGE1, hits give low values 0.9 | S. cerevisiae deletion strains, locus YPL078C, strain atp4, hits give low values 0.96 | S. cerevisiae deletion strains, locus YPL106C, strain sse1, hits give low values 0.954 | S. cerevisiae deletion strains, locus YPL240C, strain hsp82, hits give low values 0.995 | S. cerevisiae deletion strains, locus YPL241C, strain CIN2, hits give low values 0.953 | S. cerevisiae deletion strains, locus YPL256C, strain CLN2, hits give low values 1.08 | S. cerevisiae deletion strains, locus YPR119W, strain clb2, hits give low values 0.996 | S. cerevisiae deletion strains, locus YPR141C, strain kar3, hits give low values 0.99 | S. cerevisiae deletion strains, locus YPR163C, strain tif3, hits give low values 0.996 | S. cerevisiae deletion strains, locus YPR167C, strain met16, hits give low values 1 | S. cerevisiae deletion strains, strain wtn01, hits give low values 0.988 | S. cerevisiae strains, strain wild type, hits give low values 0.995
active: S. cerevisiae deletion strains, locus YNL248C, strain rpa49, hits give low values 0.837
